# Reference: the supplement of paper PMC9492666
# Legend:
# HCC1937 = assay: relative cell viability, compound + erastin, vs DMSO (fraction of DMSO control); higher = less growth inhibition; details: 72 h
# MDA-MB-231 = assay: as above; details: 72 h
# 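Note: viability read by CCK-8 kit in 96-well plates, part of a combination screen pairing lipid-metabolism-targeting compounds with erastin.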
Structure (SMILES),relative cell viability (HCC1937),relative cell viability (MDA-MB-231)
CCC1=N[C@H]2C[C@@]3(C(=O)N(OC)c4ccccc43)[C@H]3CC1[C@@H]2CO3 [Humantenmine] + CCOc1ccccc1-n1c(C(C)N2CCN(C(=O)COc3ccc(Cl)cc3)CC2)nc2ccccc2c1=O [erastin],0.573,0.63
CC(=O)c1c(C)cc2cccc(O)c2c1O [Nepodin] + CCOc1ccccc1-n1c(C(C)N2CCN(C(=O)COc3ccc(Cl)cc3)CC2)nc2ccccc2c1=O [erastin],0.7,0.766
NC(=O)c1cnccn1 [Pyrazinamide] + CCOc1ccccc1-n1c(C(C)N2CCN(C(=O)COc3ccc(Cl)cc3)CC2)nc2ccccc2c1=O [erastin],0.791,0.948
NNC(=O)c1nn(Cc2ccc(Cl)cc2Cl)c2ccccc12 [Adjudin] + CCOc1ccccc1-n1c(C(C)N2CCN(C(=O)COc3ccc(Cl)cc3)CC2)nc2ccccc2c1=O [erastin],0.557,0.711
COc1ccc(N(C(=O)Nc2c(C)cccc2C)c2cc(Nc3ccc(N4CCN(C)CC4)cc3)ncn2)c(OC)c1 + CCOc1ccccc1-n1c(C(C)N2CCN(C(=O)COc3ccc(Cl)cc3)CC2)nc2ccccc2c1=O [erastin],0.553,0.852
O=C(O)/C=C/c1ccc(O)c(O)c1 [Caffeic Acid] + CCOc1ccccc1-n1c(C(C)N2CCN(C(=O)COc3ccc(Cl)cc3)CC2)nc2ccccc2c1=O [erastin],0.777,0.979
N=C(N)NCCC(=O)O [3-Guanidinopropionic Acid] + CCOc1ccccc1-n1c(C(C)N2CCN(C(=O)COc3ccc(Cl)cc3)CC2)nc2ccccc2c1=O [erastin],0.714,0.852
CC[C@H]1[C@@H](O)[C@@H]2[C@H](CC[C@]3(C)[C@@H]([C@H](C)CCC(=O)O)CC[C@@H]23)[C@@]2(C)CC[C@@H](O)C[C@@H]12 [Obeticholic Acid] + CCOc1ccccc1-n1c(C(C)N2CCN(C(=O)COc3ccc(Cl)cc3)CC2)nc2ccccc2c1=O [erastin],0.616,0.771
Cc1ccc(/C=C2\SC(=S)N(CCCCCC(=O)Nc3ccc(C(=O)O)c(O)c3)C2=O)cc1 + CCOc1ccccc1-n1c(C(C)N2CCN(C(=O)COc3ccc(Cl)cc3)CC2)nc2ccccc2c1=O [erastin],0.715,0.638
CC(C)CCC[C@@H](C)[C@H]1CC[C@H]2[C@@H]3CC=C4C[C@@H](O)CC[C@]4(C)[C@H]3CC[C@]12C [Cholesterol] + CCOc1ccccc1-n1c(C(C)N2CCN(C(=O)COc3ccc(Cl)cc3)CC2)nc2ccccc2c1=O [erastin],0.901,0.953
CC(C)c1onc(-c2c(Cl)cccc2Cl)c1COc1ccc(/C=C/c2cccc(C(=O)O)c2)c(Cl)c1 + CCOc1ccccc1-n1c(C(C)N2CCN(C(=O)COc3ccc(Cl)cc3)CC2)nc2ccccc2c1=O [erastin],0.722,0.762
NC(N)=NN=Cc1cccc(Cl)c1Cl [Raphin1] + CCOc1ccccc1-n1c(C(C)N2CCN(C(=O)COc3ccc(Cl)cc3)CC2)nc2ccccc2c1=O [erastin],0.556,0.558
CN(CCOc1ccc(CC2SC(=O)NC2=O)cc1)c1ccccn1 (configuration not stated) [Rosiglitazone] + CCOc1ccccc1-n1c(C(C)N2CCN(C(=O)COc3ccc(Cl)cc3)CC2)nc2ccccc2c1=O [erastin],0.999,0.697
CCC(=O)Nc1cccc(Oc2nc(Nc3ccc(N4CCN(C)CC4)cc3OC)ncc2Cl)c1 + CCOc1ccccc1-n1c(C(C)N2CCN(C(=O)COc3ccc(Cl)cc3)CC2)nc2ccccc2c1=O [erastin],0.255,0.795
COC(=O)N(CC(=O)O)Cc1cccc(OCc2nc(-c3ccc(Cl)cc3)oc2C)c1 + CCOc1ccccc1-n1c(C(C)N2CCN(C(=O)COc3ccc(Cl)cc3)CC2)nc2ccccc2c1=O [erastin],0.734,0.627
CCN(CC)Cc1ccc(C(=O)N(CCc2ccccc2OC)[C@@H]2CCNC2)cc1 + CCOc1ccccc1-n1c(C(C)N2CCN(C(=O)COc3ccc(Cl)cc3)CC2)nc2ccccc2c1=O [erastin],0.872,0.726
CCCc1cc(-c2nc(-c3ccc(NS(C)(=O)=O)cc3)cs2)ccn1 + CCOc1ccccc1-n1c(C(C)N2CCN(C(=O)COc3ccc(Cl)cc3)CC2)nc2ccccc2c1=O [erastin],0.394,0.651
CC(=O)Oc1cc(C(F)(F)F)ccc1C(=O)O [Triflusal] + CCOc1ccccc1-n1c(C(C)N2CCN(C(=O)COc3ccc(Cl)cc3)CC2)nc2ccccc2c1=O [erastin],0.751,0.648

Structure (SMILES),relative cell viability (HCC1937),relative cell viability (MDA-MB-231)
COc1cccc(CNc2ccc(S(=O)(=O)Nc3nc4ccccc4s3)cc2)c1O + CCOc1ccccc1-n1c(C(C)N2CCN(C(=O)COc3ccc(Cl)cc3)CC2)nc2ccccc2c1=O [erastin],0.639,0.68
CC(C)[C@H]1CC[C@H](C(=O)N[C@H](Cc2ccccc2)C(=O)O)CC1 [Nateglinide] + CCOc1ccccc1-n1c(C(C)N2CCN(C(=O)COc3ccc(Cl)cc3)CC2)nc2ccccc2c1=O [erastin],0.666,0.734
CCc1ccc(N(CC(C)C)S(=O)(=O)c2ccc(OCC3CCOCC3)c(CO)c2)cc1 + CCOc1ccccc1-n1c(C(C)N2CCN(C(=O)COc3ccc(Cl)cc3)CC2)nc2ccccc2c1=O [erastin],0.508,0.604
COP(=O)(OC)OC(c1ccc(Cl)cc1)P(=O)(OC)OC (configuration not stated) [Mifobate] + CCOc1ccccc1-n1c(C(C)N2CCN(C(=O)COc3ccc(Cl)cc3)CC2)nc2ccccc2c1=O [erastin],0.875,1.06
CC(C)(C)c1ccc(-c2nc3ccccc3[nH]2)cc1 + CCOc1ccccc1-n1c(C(C)N2CCN(C(=O)COc3ccc(Cl)cc3)CC2)nc2ccccc2c1=O [erastin],0.225,0.295
Cn1c2cc([S+](C)[O-])sc2c2cnn(Cc3cccc(N)c3)c(=O)c21 (configuration not stated) + CCOc1ccccc1-n1c(C(C)N2CCN(C(=O)COc3ccc(Cl)cc3)CC2)nc2ccccc2c1=O [erastin],0.61,0.745
O=C(c1ccc(NS(=O)(=O)c2cccc3cccnc23)cc1)N1CCN(CC2CC2)CC1 [Mitapivat] + CCOc1ccccc1-n1c(C(C)N2CCN(C(=O)COc3ccc(Cl)cc3)CC2)nc2ccccc2c1=O [erastin],0.596,0.638
CC1(C)CC[C@]2(C(=O)O[C@@H]3O[C@H](CO)[C@@H](O)[C@H](O)[C@H]3O)CC[C@]3(C)C(=CC[C@@H]4[C@@]5(C)CC[C@H](O[C@@H]6O[C@H](C(=O)O)[C@@H](O)[C@H](O)[C@H]6O[C@@H]6O[C@H](CO)[C@@H](O)[C@H](O)[C@H]6O)C(C)(C)[C@@H]5CC[C@]43C)[C@@H]2C1 [Ginsenoside Ro] + CCOc1ccccc1-n1c(C(C)N2CCN(C(=O)COc3ccc(Cl)cc3)CC2)nc2ccccc2c1=O [erastin],0.703,0.726
O=C(O)CCn1c2c(c3ccccc31)C[C@H](NS(=O)(=O)c1ccc(F)cc1)CC2 [Ramatroban] + CCOc1ccccc1-n1c(C(C)N2CCN(C(=O)COc3ccc(Cl)cc3)CC2)nc2ccccc2c1=O [erastin],0.494,0.806
CCCc1cc(-c2nc(-c3ccc(C)cc3)cs2)ccn1 [Fatostatin] + CCOc1ccccc1-n1c(C(C)N2CCN(C(=O)COc3ccc(Cl)cc3)CC2)nc2ccccc2c1=O [erastin],0.534,0.595
Nc1ncnc2c1ncn2[C@@H]1O[C@H](COP(=O)(O)O)[C@@H](O)[C@H]1O [Adenosine 5'-monophosphate] + CCOc1ccccc1-n1c(C(C)N2CCN(C(=O)COc3ccc(Cl)cc3)CC2)nc2ccccc2c1=O [erastin],0.642,0.716
O=C(NNc1ccccc1)c1ccncc1 [PluriSln 1] + CCOc1ccccc1-n1c(C(C)N2CCN(C(=O)COc3ccc(Cl)cc3)CC2)nc2ccccc2c1=O [erastin],0.518,0.696
NC(=O)c1ncn([C@@H]2O[C@H](CO)[C@@H](O)[C@H]2O)c1N [AICAR (Acadesine)] + CCOc1ccccc1-n1c(C(C)N2CCN(C(=O)COc3ccc(Cl)cc3)CC2)nc2ccccc2c1=O [erastin],0.85,0.973
COc1ccc2c(c1)c(CC(=O)O)c(C)n2C(=O)c1ccc(Cl)cc1 [Indometacin] + CCOc1ccccc1-n1c(C(C)N2CCN(C(=O)COc3ccc(Cl)cc3)CC2)nc2ccccc2c1=O [erastin],0.941,0.639
Cc1ccc(Oc2nc3cc(-c4ccc(-c5ccccc5)cc4)c(Cl)cc3[nH]2)cc1C(=O)O + CCOc1ccccc1-n1c(C(C)N2CCN(C(=O)COc3ccc(Cl)cc3)CC2)nc2ccccc2c1=O [erastin],0.553,0.629
COc1ccc(C(=O)/C=C/c2ccccc2)cc1 [4'-Methoxychalcone] + CCOc1ccccc1-n1c(C(C)N2CCN(C(=O)COc3ccc(Cl)cc3)CC2)nc2ccccc2c1=O [erastin],0.54,0.54
CCCc1c(OCCCOc2ccc(OCC(=O)O)cc2)ccc(C(C)=O)c1O + CCOc1ccccc1-n1c(C(C)N2CCN(C(=O)COc3ccc(Cl)cc3)CC2)nc2ccccc2c1=O [erastin],0.752,0.833
C[C@@H]1OCC2(CCN(c3cnc(Sc4ccnc(N)c4Cl)c(N)n3)CC2)[C@@H]1N + CCOc1ccccc1-n1c(C(C)N2CCN(C(=O)COc3ccc(Cl)cc3)CC2)nc2ccccc2c1=O [erastin],0.553,0.732
